# From PubChem BioAssay
# Active and inactive are the calls of the source.
# Legend:
# [1] = binders of probe aFSTL3 on microarray, primary screen, stem cell growth factor project, biochemical, small-molecule microarray, fluorescence 635/667 (AID 1064); details: higher = more signal;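 further: measures binding of the biotinylated anti-FSTL3 antibody to printed compounds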
# [2] = binders from COS7 lysate, DM2A8 probe, primary screen, torsin A project, cell lysate, small-molecule microarray, fluorescence 635/667 (AID 1065); details: higher = more signal, COS7 lysate expressing mutant human TOR1A
# [3] = binders of probe aFGF2 on microarray, primary screen, stem cell growth factor project, biochemical, small-molecule microarray, fluorescence 635/667 (AID 1067); details: higher = more signal;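 further: measures binding of biotinylated aFGF2 protein to printed compounds on slides; z-score merges feature fluorescence and signal-to-noise across triplicate slides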
# [4] = binders of probe aFGF10 on microarray, primary screen, stem cell growth factor project, biochemical, small-molecule microarray, fluorescence 635/667 (AID 1071); details: higher = more signal;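 further: score merges 667 nm spot intensity and signal to noise from triplicate slides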
# [5] = target: Neurogenic locus notch homolog protein 2 (Homo sapiens) (UniProt Q04721); assay: Notch2 binders on small-molecule microarrays, primary screen, biochemical, small-molecule microarray, 635 nm fluorescence, stem cell growth factors (AID 1073); details: Notch2 binding, higher = more signal
# Neurogenic locus notch homolog protein 2 (Homo sapiens), sequence (Q04721 whole entry, looked up, canonical isoform): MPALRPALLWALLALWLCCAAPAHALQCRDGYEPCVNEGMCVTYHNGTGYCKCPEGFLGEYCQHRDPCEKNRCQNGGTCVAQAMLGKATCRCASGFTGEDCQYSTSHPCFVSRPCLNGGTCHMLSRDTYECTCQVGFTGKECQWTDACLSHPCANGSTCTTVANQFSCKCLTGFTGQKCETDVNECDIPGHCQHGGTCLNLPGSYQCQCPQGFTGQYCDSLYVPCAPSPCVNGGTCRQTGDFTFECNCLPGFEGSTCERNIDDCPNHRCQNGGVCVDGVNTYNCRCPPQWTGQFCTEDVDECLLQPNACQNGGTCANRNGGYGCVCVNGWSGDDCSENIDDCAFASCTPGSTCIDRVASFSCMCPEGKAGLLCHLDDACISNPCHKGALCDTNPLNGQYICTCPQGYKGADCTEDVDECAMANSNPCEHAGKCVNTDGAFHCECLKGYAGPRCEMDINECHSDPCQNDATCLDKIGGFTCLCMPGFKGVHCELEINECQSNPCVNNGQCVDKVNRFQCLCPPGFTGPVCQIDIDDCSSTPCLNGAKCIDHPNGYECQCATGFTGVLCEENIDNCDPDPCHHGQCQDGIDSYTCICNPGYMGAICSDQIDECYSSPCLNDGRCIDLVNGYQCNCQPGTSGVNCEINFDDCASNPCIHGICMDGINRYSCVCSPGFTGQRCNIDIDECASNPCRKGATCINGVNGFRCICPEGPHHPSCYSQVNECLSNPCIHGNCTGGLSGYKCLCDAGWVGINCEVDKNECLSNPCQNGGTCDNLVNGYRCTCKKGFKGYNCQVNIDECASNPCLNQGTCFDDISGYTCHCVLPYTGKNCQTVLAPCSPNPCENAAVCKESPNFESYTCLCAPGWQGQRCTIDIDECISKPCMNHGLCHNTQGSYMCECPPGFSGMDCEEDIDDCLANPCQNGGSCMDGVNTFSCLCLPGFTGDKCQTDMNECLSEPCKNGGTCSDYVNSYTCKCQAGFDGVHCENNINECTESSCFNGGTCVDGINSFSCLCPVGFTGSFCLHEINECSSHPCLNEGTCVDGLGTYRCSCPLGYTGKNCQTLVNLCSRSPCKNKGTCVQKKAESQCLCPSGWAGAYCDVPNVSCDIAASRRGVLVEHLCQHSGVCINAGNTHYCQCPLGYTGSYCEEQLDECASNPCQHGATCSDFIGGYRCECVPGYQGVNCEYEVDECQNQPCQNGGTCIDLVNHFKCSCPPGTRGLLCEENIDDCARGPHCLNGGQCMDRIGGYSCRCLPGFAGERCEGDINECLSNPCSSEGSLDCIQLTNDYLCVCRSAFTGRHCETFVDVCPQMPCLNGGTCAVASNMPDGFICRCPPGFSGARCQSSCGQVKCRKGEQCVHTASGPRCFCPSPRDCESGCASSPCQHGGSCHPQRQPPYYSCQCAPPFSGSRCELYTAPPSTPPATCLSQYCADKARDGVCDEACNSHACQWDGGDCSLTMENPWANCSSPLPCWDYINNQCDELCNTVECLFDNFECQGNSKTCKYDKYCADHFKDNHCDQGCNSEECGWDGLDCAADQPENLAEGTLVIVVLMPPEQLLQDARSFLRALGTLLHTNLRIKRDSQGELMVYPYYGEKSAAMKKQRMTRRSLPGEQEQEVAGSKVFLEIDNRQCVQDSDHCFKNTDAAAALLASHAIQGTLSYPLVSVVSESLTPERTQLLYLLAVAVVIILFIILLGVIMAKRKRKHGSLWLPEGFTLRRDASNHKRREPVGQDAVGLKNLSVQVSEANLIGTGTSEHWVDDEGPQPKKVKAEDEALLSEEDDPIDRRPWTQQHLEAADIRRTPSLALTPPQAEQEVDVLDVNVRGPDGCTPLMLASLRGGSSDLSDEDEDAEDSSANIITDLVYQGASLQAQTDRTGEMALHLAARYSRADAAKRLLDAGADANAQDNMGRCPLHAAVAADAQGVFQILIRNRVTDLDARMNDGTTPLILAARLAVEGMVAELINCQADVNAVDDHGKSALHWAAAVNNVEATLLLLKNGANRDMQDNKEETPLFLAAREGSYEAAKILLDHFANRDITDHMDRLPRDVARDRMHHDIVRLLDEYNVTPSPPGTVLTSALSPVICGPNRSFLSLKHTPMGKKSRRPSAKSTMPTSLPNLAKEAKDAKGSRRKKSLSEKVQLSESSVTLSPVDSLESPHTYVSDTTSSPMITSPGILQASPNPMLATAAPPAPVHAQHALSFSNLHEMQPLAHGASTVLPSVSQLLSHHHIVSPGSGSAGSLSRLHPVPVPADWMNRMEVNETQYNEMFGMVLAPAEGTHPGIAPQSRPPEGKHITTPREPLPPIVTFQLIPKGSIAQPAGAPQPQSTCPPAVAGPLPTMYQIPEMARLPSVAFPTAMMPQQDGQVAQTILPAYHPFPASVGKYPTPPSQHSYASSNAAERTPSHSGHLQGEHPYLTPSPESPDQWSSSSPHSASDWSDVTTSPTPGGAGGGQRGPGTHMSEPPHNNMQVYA
# [6] = target: Pro-neuregulin-1, membrane-bound isoform (Homo sapiens) (UniProt Q02297); assay: NRG1 binders on small-molecule microarrays, primary screen, psychiatric disease protein project, biochemical, small-molecule microarray, fluorescence 635/667 (AID 1075); details: NRG1 binding, 635 nm fluorescence, higher = more signal;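 further: score combines 667 nm spot fluorescence with signal to noise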
# Pro-neuregulin-1, membrane-bound isoform (Homo sapiens), sequence (Q02297 whole entry, looked up, the tested form may be a part, canonical isoform): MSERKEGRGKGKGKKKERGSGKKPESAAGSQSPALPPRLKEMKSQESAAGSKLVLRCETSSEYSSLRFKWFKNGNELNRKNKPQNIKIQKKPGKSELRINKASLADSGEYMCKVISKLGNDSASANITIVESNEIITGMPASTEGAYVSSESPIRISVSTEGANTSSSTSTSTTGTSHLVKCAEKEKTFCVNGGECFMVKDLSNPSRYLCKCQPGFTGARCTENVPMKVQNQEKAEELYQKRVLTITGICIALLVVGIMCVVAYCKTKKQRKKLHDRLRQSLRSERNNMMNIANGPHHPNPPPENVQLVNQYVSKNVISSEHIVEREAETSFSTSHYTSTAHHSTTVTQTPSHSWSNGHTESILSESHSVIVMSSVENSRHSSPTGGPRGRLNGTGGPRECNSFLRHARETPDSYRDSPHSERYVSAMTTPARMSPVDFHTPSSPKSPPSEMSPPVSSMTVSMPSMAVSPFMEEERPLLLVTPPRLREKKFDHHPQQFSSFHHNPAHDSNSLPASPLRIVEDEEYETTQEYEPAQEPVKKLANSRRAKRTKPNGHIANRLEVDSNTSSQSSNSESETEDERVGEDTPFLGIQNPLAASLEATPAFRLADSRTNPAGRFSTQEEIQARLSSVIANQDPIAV
# [7] = system: Neuregulin-1 EGF-like domain; assay: binders of neuregulin-1 EGF-like domain, primary screen, biochemical, small-molecule microarray, 635 nm fluorescence (AID 1081); details: small-molecule microarray binding, higher = more signal;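 further: binding of the protein to compounds printed on small-molecule microarray slides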
# [8] = FRG1 promoter luciferase signal modulators, primary screen, FRG1 inhibition for FSHD, cell-based, C2C12 myotubes, firefly/Renilla luciferase, luminescence (AID 1084); details: higher = more signal, called active from +8 up or from −8 down
# [9] = binders of probe aFST on microarray, primary screen, stem cell growth factor project, biochemical, small-molecule microarray, fluorescence 635/667 (AID 1086); details: higher = more signal;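 further: score merges 667 nm fluorescence with signal-to-noise of each printed compound spot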
# [10] = binders of probe aHhip on microarray, primary screen, stem cell growth factor project, biochemical, small-molecule microarray, fluorescence 635/667 (AID 1087); details: higher = more signal;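 further: score merges spot fluorescence at 667nm with spot signal to noise ratio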
SMILES,composite z-score [1],composite z-score [2],composite z-score [3],composite z-score [4],composite z-score [5],composite z-score [6],composite z-score [7],z-score [8],composite z-score [9],composite z-score [10]
O=C1[C@H]2[C@H]3[C@H](O)[C@H](O)CC(=NOCc4ccccc4)[C@H]3CC[C@H]2C(=O)N1C[C@@H]1CCCO1,-0.493,-0.259,-0.133,0.717,0.564,0.512,0.792,-0.187 (inactive),0.14,-0.123
C[C@@H](c1ccccc1)N1C(=O)[C@H]2[C@H]3[C@H](O)[C@H](O)CC(=NOC[C@@H](O)COCc4ccco4)[C@@H]3CC[C@H]2C1=O,0.193,0.068,-0.159,-0.141,-1.02,-0.717,-0.647,-0.0058 (inactive),0.0275,-0.137
COc1ccc(O[C@H]2C=C[C@@H](c3ccccc3)O[C@@H]2COC(=O)CCC(C)=NOCC[C@@H]2C=C[C@H](OC(C)=O)[C@@H](COC(C)=O)O2)cc1,-0.19,0.779,-0.0363,-0.171,-0.086,0.0028,-0.183,1.04 (inactive),0.406,0.305
O=C1O[C@@H](c2ccccc2)[C@@H](c2ccccc2)N2[C@@H](c3ccc(OCCO)cc3)[C@]3(C(=O)Nc4ccc(C#CCCO)cc43)[C@@H](C(=O)N3CCCCCCC3)[C@H]12,3.26,2.28,0.702,1.12,1.36,2.02,1.18,-1.99 (inactive),3.04,2.53
CCOC(=O)C[C@H]1[C@H](OC(=O)c2cc3ccccc3oc2=O)[C@@H](NC(=O)c2ccc3ccccc3n2)c2cc(OCCCO)ccc2N1C(=O)c1ccccc1,-0.189,0.459,-0.0455,0.706,0.302,0.0269,0.736,0.331 (inactive),0.353,-0.383
[N-]=[N+]=Nc1ccccc1C[C@@]1(C(N)=O)N=C(c2ccc(OCCCO)cc2)O[C@@H]1c1ccccc1,1.57,0.49,0.0249,0.296,0.975,1.05,1.16,1.23 (inactive),0.784,-0.181
COC(=O)CC1OC1[C@H](C)[C@@H](OC)C(C)C (stereo not given in full),-0.243,-0.0917,-0.201,0.123,-0.624,-0.407,-0.102,1.24 (inactive),0.0068,-0.316
CC(C)=C1C(=O)C(c2ccccc2)=C2CN3C(=O)N(CCc4ccccc4)C(=O)[C@]3(Cc3ccc(F)cc3)[C@H]21,0.565,-0.65,0.0547,-0.247,-1.09,1.3,0.134,-0.0896 (inactive),0.841,0.0722
COc1ccccc1CN1C(=O)c2ccccc2[C@@H](C(=O)NCC(F)(F)F)[C@@H]1c1ccc(CO)cc1,-0.271,0.683,-0.0829,0.0992,0.654,1.17,1.39,-3 (inactive),0.19,-0.0994
Cc1ccc(S(=O)(=O)N[C@@H]2COC(=O)[C@H](C)COC(=O)CC=C[C@H]2C)cc1,-0.618,0.133,-0.121,0.305,-0.0058,-0.0185,-0.228,-0.564 (inactive),-0.0468,0.176
COc1cccc([C@H]2Oc3ccc(OC)cc3C(=NOC(C)CN3CCCc4nc(C)c(C)cc43)[C@@H]2O)c1 (stereo not given in full),-0.437,0.15,-0.0316,0.32,0.687,0.146,0.541,2.49 (inactive),-0.055,0.154
CCOC(=O)[C@H](Cc1ccccc1)NC(=O)CCC1CC(OC(=O)NCc2ccc3c(c2)OCO3)CC2(CCCC(COC(=O)NCc3ccccc3)O2)O1 (stereo not given in full),-0.0824,0.204,-0.0103,0.697,0.808,0.317,0.718,1.54 (inactive),0.393,0.0505
O=C1[C@H]2[C@H]3[C@H](O)[C@H](O)CC(=NOCc4ccccc4)[C@H]3CC[C@H]2C(=O)N1c1cccc(Oc2ccccc2)c1,-0.602,0.154,-0.052,0.919,0.554,0.391,1.16,0.335 (inactive),0.4,0.0053
C=C(COC)/C(=C/C[C@H](OC(=O)c1ccncc1)c1ccc(CO)o1)c1cc(C(=O)OC)ccc1OC,-0.393,0.649,0.0026,0.905,0.614,0.407,0.716,0.0676 (inactive),0.404,-0.123
